# Active and inactive are the calls of the source. Calls come from the whole dose curve; as a rule, active = well fitted curve in the direction sought with a large enough effect; inconclusive = small, poorly fitted or top-dose-only effect, or another doubt; inactive = no such curve, though single readings can be large or run the other way.
# Experiment: Cellular Toxicity (caspase-3) HUV-EC-C (AID 656)
# Conditions: HUV-EC-C cells, caspase-3 activation (apoptosis), vehicle = 0, 100 µM tamoxifen = 100%; series mostly up to 92.2 µM
# Excerpt: NIH Chemical Genomics Center [NCGC]
# NIH Molecular Libraries Screening Centers Network [MLSCN]
# National Institutes of Environmental Health Sciences [NIEHS]
# National Toxicology Program [NTP]
# We have developed a 1536-well cell-based assay for quantitative high throughput screening (qHTS) against a number of cell lines to determine in vitro caspase 3/7 of small molecules. This particular assay uses the HUV-EC-C cell line which is derived from normal human vascular endothelial cells.
# NCGC Assay Protocol Summary:
# The Caspase-Glo 3/7 assay (Promega) is a homogeneous method to measure caspase-3 and caspase-7 activities in cultured cells. The quantitation of caspase 3/7 activity is based on the cleavage of a peptide-aminoluciferin substrate. After caspase cleaves the substrate the free aminoluciferin is liberated and serves as the substrate of luciferase, which generates the light. The luminescent signal is proportional to amount of caspase 3/7 activity present.
# Using the Caspase-Glo 3/7 assay, the amount of caspase 3/7 activity was measured in the HUV-EC-C cell line with complete culture medium following compound treatment for 16 hours. The assay was performed in opaque white 1536-well plates. In the screen, tamoxifen and doxorubicin were used as positive controls. Library compounds were measured for their ability to cause the activation of caspase 3/7 in the cell line, as reflected by an increase in luminescence signal, in a concentration-dependent manner. Data were normalized to the controls for basal activity (DMSO only) and 100% stimulation (100 uM tamoxifen). AC50 values were determined from concentration-response data modeled with the standard Hill equation.
# qHTS protocol for caspase 3/7 assay in HUV-EC-C cell line
# [Step] [Parameter] [Value] [Description]
# 1. Reagent; 5 uL; 1000 HUV-EC-C cells/well
# 2. Time; 5 hr; 37 °C incubation
# 4. Controls; 23 nL; Tamoxifen 0.23 uM to 100 uM & doxorubicin 7.0 pM to 100 uM
# 5. Time; 16 hr; 37 °C incubation
# 6. Reagent; 5 uL; Caspase-Glo 3/7 reagent
# 7. Time; 20 min; Room Temperature
# 8. Detection; Luminescence; Viewlux plate reader
# Keywords: caspase 3/7, apoptosis, HUV-EC-C cell line, luminescence, NTPHTS, NTPHTS_NCGC, NIEHS, EPA, DSSTox, MLSMR, MLSCN, NIH Roadmap, qHTS, NCGC
row,SMILES,outcome
1,C=Cc1ccccc1Cl,inactive
2,Cc1ccccc1C,inactive
3,NC1=NC(S)C2N=CN=C2N1 (stereo not given),inactive
4,C=CC(=O)OCCOCCOCCOCCOC(=O)C=C,inactive
5,CC12CCC(CC1=O)C2(C)C (stereo not given),inactive
6,O=C(O)CC(C(=O)O)C(CC(=O)O)C(=O)O (stereo not given),inactive
7,CCC(O)OC(O)CC (stereo not given),inactive
8,CN(C)CCCCCCN(C)C,inactive
9,C[C@H](CCC(=O)O)[C@H]1CC[C@H]2[C@@H]3CC[C@@H]4C[C@H](O)CC[C@]4(C)[C@H]3CC[C@]12C,inactive
10,CCCCCCCCCCCCCC(=O)O,inactive
11,Cc1c(N=C=O)cccc1N=C=O,inactive
12,ClCCCl,inactive
13,CCO,inactive
14,O=C(O)c1ccccc1C(c1ccc(O)cc1)c1ccc(O)cc1,inactive
15,Cc1ccc([N+](=O)[O-])cc1N,inactive
16,CCCCOCCO,inactive
17,c1ccc2c(c1)[nH]c1ccccc12,inactive
18,CCCCCCCCCCCCCCC1CO1 (stereo not given),inactive
19,CC1(C)CC(N=C=O)CC(C)(CN=C=O)C1 (stereo not given),inactive
20,COC(=O)c1ccc(C)cc1,inactive

row,SMILES,outcome
1,Cc1ccc([N+](=O)[O-])c(C)c1,inactive
2,O=C1c2ccccc2C(=O)C1c1ccc2ccccc2n1,inactive
3,S=C1NC=NC2N=CNC12 (stereo not given),inactive
4,Clc1cc(Cl)c(Cl)c(Cl)c1Cl,inactive
5,Nc1ccc(Cl)cc1Cl,inactive
6,O=[N+]([O-])c1cccc(Cl)c1Cl,inactive
7,CC1=CC(C)(C)Nc2ccccc21,inactive
8,CCCCCCCCCCCC(=O)O,inactive
9,C=CCOC(=O)c1ccccc1C(=O)OCC=C,inactive
10,OCCNCCO,inactive
11,COc1cc(/C=C/c2ccccc2)oc(=O)c1,inactive
12,C=CCc1ccc(OC)c(OC)c1,inactive
13,CCCCC(CC)CN (stereo not given),inactive
14,COC(=O)CCCCC(=O)OC,inactive
15,C=CC(=C)CCC=C(C)C,inactive
16,C1OCOCO1,inactive
17,Nc1ccc(S(=O)(=O)O)cc1,inactive
18,CCCN(CCC)C(=O)SCC,inactive
19,c1ccc2scnc2c1,inactive
20,O=C(O)c1ccccc1,inactive

# Source: PubChem BioAssay (NCATS)
